# Out of some 320,000 compounds screened, about 2,100 (0.66%) were called active. Inconclusive results (about 53%) are left out. Calls come from the whole dose curve; as a rule, active = well fitted inhibition curve with a large enough effect in the signal ratio, with a control signal flat (not every such curve was filed as active); inconclusive = small, poorly fitted or top-dose-only effect, or effect the other way, or a change in a side signal; inactive = flat fitted curve, though single readings scatter; the % refers to the signal ratio. This excerpt belongs to a sample that is enriched for actives.
# Experiment: qHTS Assay for Lipid Storage Modulators in Drosophila S3 Cells;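 for cell number change: cells counted by Cell Tracker Red CMTPX staining in the red channel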; for lipid storage change, negative = inhibition: % is set by controls: 0 for no effect and ±100 for the full control effect
# Conditions: BODIPY lipid droplet fluorescence, 18-24 h, cells fed with added oleic acid; cell number change: measured here: cell count max response; series mostly up to 46.1 µM
# Outline: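 Drosophila S3 cells got compounds at several concentrations plus oleic acid (400 uM solution). Laser-scanning cytometry with 488 nm excitation read lipid droplets at 500-530 nm and cells at 575-640 nm. Percent activity was relative to 20 uM Triacsin C.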
# Potency is the fitted concentration of half-maximal effect.
Structure (SMILES),Potency,cell number change [%],"lipid storage change, negative = inhibition",outcome
CN(C)CC(C)(C)CNS(=O)(=O)c1ccc(Cl)c(Cl)c1,23.1 µM (active),-9.4,,
COc1cc(C(=O)Nc2ccccc2C(=O)NCc2cccnc2)cc(OC)c1OC,inactive,-22.9,,
CN(C)c1ccc(CN(C(=O)c2cccs2)C2CCS(=O)(=O)C2)cc1 (stereo not given),inactive,15.9,,
Cc1cc(C)c(OCC(=O)Nc2nc(-c3ccccn3)cs2)c(C)c1,inactive,1.77,,
NC(=O)c1c(NC(=O)c2ccccc2F)sc2c1CCCC2,1.64 µM (active),-10.7,,
CCOC(=O)c1ccc(NC(=O)CCc2nc(-c3ccc(C)cc3)no2)cc1,inactive,,,
COCC(C)n1c(C)cc(C(=O)COC(=O)CN=C2NS(=O)(=O)c3ccccc32)c1C (stereo not given),inactive,10.7,,
COC(C#CCCN(C)C)(c1ccccc1)c1ccccc1,inactive,-1.59,,
Clc1ccc(-c2noc(CCCOc3ccccc3)n2)cc1,inactive,-10.9,,
CCN(CC)c1nc2n(c(=O)n1)CCN2CC,5.17 µM (active),14.9,,
CC1(C)CC(NC(=O)c2cc(S(=O)(=O)N3CCOCC3)c(Cl)cc2Cl)CC(C)(C)N1,inactive,-3.63,,
CC(=O)NC12CC3CC(C1)CC(C(=O)Nc1nc4ccc(S(C)(=O)=O)cc4s1)(C3)C2,inactive,-1.02,,
Cn1nccc1C(=O)NC1CC(C)(C)Cc2c1cnn2-c1ccc(F)cc1 (stereo not given),inactive,,,
CC(C(=O)Nc1cc(C(F)(F)F)ccc1N1CCOCC1)N1C(=O)C2CC=CCC2C1=O (stereo not given),1.46 µM (active),-1.98,,
COc1ccc(Nc2nnc(-c3ccc(O)cc3)c3ccccc23)cc1,inactive,,,
Cc1cc(C(=O)NC2CCCCC2)c(C)n1-c1ccc(F)cc1,inactive,2.04,,
Cc1ccc(C(=O)NNC(=O)CSc2nnc3c(n2)[nH]c2ccc(F)cc23)cc1,inactive,6.2,,
CCCCC(=O)NC(c1ccc(C(C)C)cc1)c1ccc2cccnc2c1O (stereo not given),18.4 µM (active),-28.4,,
CCCCn1c(N)c(N(CC)C(=O)c2ccccc2F)c(=O)[nH]c1=O,8.2 µM (active),6.41,,
COc1ccc(C(C[N+](=O)[O-])n2nc(C)cc2C)cc1 (stereo not given),5.17 µM (active),-16.7,,
O=C(NCC1CC1)c1onc(CSc2ccc(F)cc2)c1C(=O)NCC1CC1,inactive,10.6,,

Structure (SMILES),Potency,cell number change [%],"lipid storage change, negative = inhibition",outcome
Cc1ccc(N(C(=O)CCC(=O)Nc2cc(C)on2)C(C(=O)NC2CCCC2)c2ccccc2)cc1 (stereo not given),inactive,-13.1,,
C1CCC(OCCN2CCN(CCOC3CCCCC3)CC2)CC1,25.9 µM (active),6,,
COc1cccc2cc(C(=O)OCc3ccccc3)c(=O)oc12,1.46 µM (active),-24.9,,
Cc1cccc(C(=O)Nc2ccc(O)cc2)c1,inactive,4.55,,
COc1cccc(NC(=O)CN(C)C(=O)CSc2nc(C)cc(C)n2)c1,inactive,1.93,,
Clc1ccc(CNC2CCCC2)cc1,20.6 µM (active),-30.8,,
COc1ccc(Cl)cc1NS(=O)(=O)c1cccc(C(=O)NCC(c2ccco2)N(C)C)c1 (stereo not given),,,,inactive [at 0.369 µM]
CCOC(=O)c1nc(C)n(-c2ccc(Cl)cc2Cl)n1,inactive,,,
CC(=O)Cc1cc(=O)c2c(C)cc(O)c(C3OC(CO)C(O)C(O)C3O)c2o1 (stereo not given),inactive,-1.27,,
COc1cc(/C=C2\C(=N)N3N=C(S(C)(=O)=O)SC3=NC2=O)ccc1OS(=O)(=O)c1ccccc1,inactive,-27,,
COCCCn1c(=O)c2sccc2n2c(CCCC(=O)NCC3CCCO3)nnc12 (stereo not given),18.4 µM (active),11.8,,
CCN1C(=O)[C@@H]2[C@@H](c3ccc(-c4ccccc4)cc3)N3CCCC[C@@]3(C(=O)OC)[C@@H]2C1=O,inactive,15.8,,
COc1ccccc1NC(=O)CCCNC(=O)Cn1cnc2sc(C)c(C)c2c1=O,inactive,9.46,,
NS(=O)(=O)c1cc2c(cc1Cl)NC(c1ccccc1OCC(=O)O)NS2(=O)=O (stereo not given),inactive,-10.4,,
CC12CCC(C(=O)NCc3ccccc3)(OC1=O)C2(C)C (stereo not given),inactive,-20.7,,
O=S(=O)(Nc1nnc(C2CCCCC2)s1)c1ccc(F)cc1,inactive,-12.8,,
COC(=O)CCc1sc(Nc2ccccc2)nc1-c1ccc(OC)cc1,inactive,-8.54,,
CN(C)N=C1c2cc(S(=O)(=O)N(C)C)ccc2-c2ccc(S(=O)(=O)N(C)C)cc21,inactive,-8.49,,
Cc1ccc(-n2ncc3c2CC(C)(C)CC3NC(=O)CCn2cncn2)cc1 (stereo not given),inactive,-18.7,,
CCc1ccccc1NC(=O)COC(=O)c1cccs1,inactive,-3.91,,
CCOC(=O)N1CCN(C(=O)CN(c2ccccc2OC)S(=O)(=O)c2ccc(C)cc2)CC1,inactive,,,

Structure (SMILES),Potency,cell number change [%],"lipid storage change, negative = inhibition",outcome
CCc1ccc(NC(=O)C(=S)NC2CCCCC2)cc1,inactive,1.88,,
CS(=O)(=O)N(CC(=O)N1CCc2ccccc2C1)Cc1ccc(F)cc1,0.13 µM (active),-12.3,,
COc1ccc(S(=O)(=O)NCC2CCCO2)cc1NC(=O)c1ccccc1F (stereo not given),25.9 µM (active),-5.13,,
COc1ccc(/C=N/NC(=O)c2ccncc2)cc1CSc1nc2ccccc2s1,inactive,1.7,,
CCc1cc(Br)ccc1NC(=S)NCCc1ccccc1,inactive,-12.4,,
COc1cccc(CNC(=O)C(=O)NCCC2CCCCN2S(=O)(=O)c2ccccc2)c1 (stereo not given),inactive,-8.33,,
O=C(NCc1ccncc1)C1CCN(S(=O)(=O)c2ccc(F)cc2)CC1,inactive,1.32,,
Cc1cc(C)c(S(=O)(=O)N2CCOC2CNC(=O)C(=O)NCCCN2CCOCC2)c(C)c1 (stereo not given),inactive,8.11,,
COCCCn1c(=O)c2sccc2n2c(CCCC(=O)NCc3ccccc3)nnc12,inactive,12.6,,
C=CCOc1ccccc1CN(CCc1ccccc1)C(=O)c1cccc(S(C)(=O)=O)c1,4.11 µM (active),1.8,,
Fc1cccc(CCN2CCNC[C@H]2Cc2cccc3ccccc23)c1,14.6 µM (active),,,
O=C(COC(=O)c1nc(Cl)c(Cl)c(Cl)c1Cl)NCc1ccccc1,inactive,-8.84,,
Cc1ccc2[nH]c(O)c(N=NC(N)=S)c2c1,inactive,9.04,,
CCOc1ccc(N(CC(=O)N2CCCCCC2)S(C)(=O)=O)cc1,inactive,,,
O=C(O)C1CCC(=O)N1Cc1ccccc1Cl (stereo not given),inactive,-9.84,,
CCCCC1CCC(C(=O)N(C)CC(=O)Nc2cccc(OC)c2)CC1 (stereo not given),inactive,-0.846,,
COc1ccc(CCNC(=O)CNC(=O)c2ccccc2Br)cc1OC,inactive,19.2,,
O=C(NCC1CCCO1)c1ccc2c(c1)C(=O)N(c1cccc([N+](=O)[O-])c1)C2=O (stereo not given),0.82 µM (active),-9.52,,
CC(=O)c1nn(-c2cccc(Br)c2)cc1C(=O)c1ccccc1,inactive,-13.8,,
CCN(CC)C(=O)c1ccc2nc(-c3ccccc3)c(-c3ccccc3)nc2c1,inactive,-0.854,,
COc1cccc(/C=C2\Sc3ccc(C(=O)NCc4cccnc4)cc3N(C)C2=O)c1,inactive,-1.61,,

Structure (SMILES),Potency,cell number change [%],"lipid storage change, negative = inhibition",outcome
COc1ccc(CCNC(=O)CN(Cc2ccc(Cl)cc2)S(C)(=O)=O)cc1,inactive,-16.1,,
CCOc1ccccc1NC(=O)C1CCCN(S(=O)(=O)c2cccc3nsnc23)C1 (stereo not given),inactive,-15.5,,
O=C(C1=C(O)C(=O)N(CCCn2ccnc2)C1c1ccccc1)c1ccco1 (stereo not given),inactive,-0.647,,
CSc1sc(C(=O)OC(C)C)c2c1C(=O)CC(C)(C)C2,inactive,-5.28,,
CCC(=O)c1ccc(OCC(=O)NNC(=O)c2cc(C)oc2C)cc1,,-5.72,-5.26% [at 0.0737 µM] (inactive),
Cc1sc2nc(COC(=O)c3ccc(N4CCCC4)c([N+](=O)[O-])c3)[nH]c(=O)c2c1C,inactive,5.98,,
NC(=O)Cn1cc(C(=O)C(=O)N2CCOCC2)c2ccccc21,inactive,-8.62,,
CCOC(=O)c1c(NC(=O)c2ccccc2C(=O)O)sc2c1CCC2,inactive,7.14,,
O=C(O)[C@H]1CCCC[C@H]1C(=O)NCCc1ccccc1,inactive,7.81,,
O=C(CCNC(=O)N1CC(=O)Nc2ccccc21)Nc1ccc(Br)cc1F,inactive,-22.5,,
O=C(Cc1ccccc1)NCC(=O)N/N=C/c1ccc([N+](=O)[O-])s1,16.4 µM (active),17.1,,
Cn1c(=O)c2c(SCC(=O)N3CCOCC3)nc(-c3ccccc3Cl)nc2n(C)c1=O,inactive,-19.8,,
COc1ccc2c(c1)[nH]c1c(=O)n(N)cnc12,inactive,6.47,,
CCc1ccc(C(=O)c2cnc3ccc(OC)cc3c2N2CCN(CC)CC2)cc1,inactive,-13.9,,
O=C(Nc1ccc(O)cc1)N1CCOCC1,inactive,20,,
CCCS(=O)(=O)Nc1cccc(-c2cn3c(n2)SCC3)c1,inactive,-21.2,,
Cc1ccccc1Nc1nccc(N(C)C)c1C#N,inactive,-17.6,,
COC(=O)c1cn(CC(=O)Nc2ccccc2C)c2ccccc12,inactive,8.8,,
COc1cccc(C(=O)Nc2ccc3ccccc3c2)c1,inactive,24,,
Nc1ncc(-c2ccc([N+](=O)[O-])cc2)cn1,inactive,12.5,,
NC1=NC(=O)/C(=C/c2cccs2)S1,inactive,-5.63,,
